According to PubChem BioAssay (NCI):
Values joined by “and” are separate entries in the source; they are usually repeats but may differ in a detail not shown here. Identical values can stand only once. About 83,000 compounds went through this panel and 20% of them were active in at least one assay; those are over-represented in the sample as a whole.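 Method: cells in 96-well plates; compound added at one concentration; 48 h incubation; percent growth measured; values under 10 scored active.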 A number with no mark means an inactive call. Active and inactive are the calls of the source.

These compounds were tested on MDA-MB-468 breast (assay: NCI-60 one-dose screen, 48 h (100 = growth as untreated, 0 = no growth, -100 = all killed)). Details: 10 µM unless noted.
For `CC(Oc1ccc(C(=O)O)cc1C(F)(F)F)c1ccc(Oc2ccccc2)cn1` (stereo not given), the growth was 97.3%. For `O=C(Cn1nc(-c2cccc3ccccc23)ccc1=O)NCc1cccc(Cl)c1`, the growth was 12.8% [50 µM]. With `Cc1ccc(S(=O)(=O)n2cc(C(=O)C(=O)N3CCOCC3)c3ccccc32)cc1` the growth was 90.4%. `COc1ccc(NC(=O)c2sc3nc4c(cc3c2N)CCCC4)cc1` gave a growth of 13.6%. `COc1ccc(-c2csc(NC(=O)CN3CCN(CCO)CC3)n2)cc1NS(=O)(=O)c1cccc2c(N(C)C)cccc12` showed a growth of 55.6%. For `C=C1C(=O)O[C@H]2[C@H]1CC/C(COC(=O)N[C@@H](Cc1c[nH]c3ccccc13)C(=O)OC)=C\CC[C@@]1(C)O[C@@H]21`, the growth was -16.4% (active). For `O=CCCCC(O)C=O` (stereo not given), the growth was 98.9%. Compound `Nc1nc(N)c2cc(CNc3ccc(C(=O)NC(CC(=O)O)C(=O)O)cc3)ccc2n1` (stereo not given) has a growth of 61.4%. With `Cc1cccc(/C=C\C(=O)c2ccccc2)c1` the growth was 105% and 99%. With `CC1(C)C=CC[C@]2(C)[C@H]3CC[C@@H]4[C@H]5[C@H](C(=O)/C=C/c6cccnc6)CC[C@]5(CO)CC[C@@]4(C)[C@]3(C)CC[C@@H]12` the growth was -60.7% (active). Compound `CC(=O)c1c(C)[nH]c(-c2nc3ccc(N4CCN(C)CC4)cc3[nH]2)c1-c1ccc(N(C)C)cc1` has a growth of 21%. `CC1(C)NC2=C(C(Nc3cccnc3)N1)C(c1ccc([N+](=O)[O-])cc1)C(C(=O)c1ccc(N=[N+]=[N-])cc1)O2` (stereo not given) showed a growth of 115%. In the case of `O=C(N/N=C/c1ccc(Cl)s1)c1[nH]c2ccc(Br)cc2c1-c1ccccc1`, the growth is reported as 2.96% (active). `COc1ccc(-c2nc(/C=C3\C(=O)N(C)c4ccccc43)c3ccccn23)cc1` gave a growth of 98.5%. Work on `CC(=O)Oc1cccc(OC(C)=O)c1OC(C)=O` yielded a growth of 97.6%. For `CCOC(=O)NC(/C=C/c1ccccc1)NC(=O)OCC`, the growth was 99.7%. In the case of `COc1ccc(C(=O)C2CC2c2ccc(Cl)cc2)cc1` (stereo not given), the growth is reported as 98.3%. `CN1CCN(C(=O)c2ccc(NC(=O)c3cc4c(nn3)NCCN4Cc3cc(Cl)ccc3Cl)cc2)CC1` showed a growth of 60.9%. `COc1ccc(Cn2c(Br)c3c(c2-c2cc(OC)c(OC)c(OC)c2)CCc2sc(NC(C)=O)nc2-3)cc1` showed a growth of 22.8%. Compound `CNC(=O)c1cc(Oc2ccc3nc(NC(=O)Nc4ccc(N5CCC(N(C)C)CC5)cc4)sc3c2)ccn1` has a growth of 76.3%. In the case of `CCCc1cc2c(cc1Br)OCO2`, the growth is reported as 115%. In the case of `N#Cc1c(N)n2c(nc1=Nc1ccc(Cl)cc1)sc1cc(Cl)ccc12`, the growth is reported as 22.5%. Work on `CCOC(=O)c1ccc(C(C)(C)C)cc1` yielded a growth of 107%. `CCOc1c(C#N)nnc2c(C#N)c(NC(=O)c3ccccc3)nn12` showed a growth of 103%. In the case of `COc1ccc2nc(-c3ccc(Cl)cc3)cc(C(=O)N3N=C(c4ccc(N)cc4)CC3c3ccccc3)c2c1` (stereo not given), the growth is reported as 30.9%. Work on `COc1ccc2[nH]cc(-c3nc(-c4cn(C)c5ccncc45)cs3)c2c1` yielded a growth of 102%. In the case of `O=C1CCC(N2C(=O)c3cccc(NCCCC4CCN(CCNC(=O)c5cc6c(o5)C(=O)c5ccccc5C6=O)CC4)c3C2=O)C(=O)N1` (stereo not given), the growth is reported as -73.9% (active). In the case of `O=C(NN1C(=O)CSC1c1cccc([N+](=O)[O-])c1)c1ccc(NC(=O)c2ccccn2)cc1` (stereo not given), the growth is reported as 98.8%. With `CC/C=C\C/C=C/C=C1/C(=O)C=C[C@@H]1C/C=C\CCCC(=O)OC` the growth was 19.8%. `CC(C)C[C@H](C(=O)N[C@H](C(N)=O)C(C)C)N1CC=CCN(OCc2ccccc2)S1(=O)=O` gave a growth of 105% [2.5 µM]. `CC12CCC3C4(C)COC(c5ccccc5Cl)OC4CCC3(C)C1CC(C1=CCOC1=O)O2` (stereo not given) showed a growth of 24.9%. Compound `Cc1cc2c([nH]1)CSc1cc(S(=O)(=O)c3ccccc3)c(=O)[nH]c1-2` has a growth of 24% [100 µM]. Compound `CCCCN(CCCC)CC(C)(C)C(O)c1ccc(OC)c2ccccc12` (stereo not given) has a growth of 41.8%. In the case of `O=C(NCc1cccc(C(F)(F)F)c1)[C@H](CCC(=O)N1CCN(C2CCCCC2)CC1)N1C(=O)[C@@H](N2C(=O)OC[C@@H]2c2ccccc2)[C@H]1/C(Cl)=C/c1ccccc1`, the growth is reported as -5.16% (active). Compound `OCC1C2C=CC(C2)C1CO` (stereo not given) has a growth of 98.4%. Compound `O=C(Nc1cccc(-n2cc(-c3ccncc3)c(-c3ccc(O)c(Cl)c3)n2)c1)c1ccc(N2CCOCC2)c(C(F)(F)F)c1` has a growth of 65.9%. In the case of `C=C1C(=O)O[C@H]2[C@H]1CC/C(COC(=O)NCc1ccc(Cn3c(=O)sn(-c4ccc(OC)cc4)c3=O)cc1)=C\CC[C@@]1(C)O[C@@H]21`, the growth is reported as 17.9%. For `COc1ccc(/C=C/C(=O)c2cc3c(N)c(C(=O)Nc4cccc(Cl)c4C)sc3nc2C)cc1`, the growth was 17.1%. `CCCc1nn2c(CCC(=O)c3nc4ccc([N+](=O)[O-])cc4[nH]3)nnc2s1` showed a growth of 114%. In the case of `COc1ccc(/C=N/C2=C(C#N)C(c3cccc(Cl)c3)c3c(ccc4ccccc34)O2)cc1` (stereo not given), the growth is reported as 3.32% (active).
